Experiment [1] can be described thus: Viability qHTS for spleen associated tyrosine kinase inhibitor (SYKi) naive MV4-11 cells (AID 1963823). Further: nearly all actives have a fitted effect of over 40% in size. Further: potency means the concentration at half of the fitted maximal effect. To be noted: MV4-11 AML viability, CellTiter-Glo luminescence, 72 h; series mostly up to 45 µM. Put shortly: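 Seeding of 500 SYKi-naive MV4-11 cells per well onto pre-dispensed compounds preceded a 72 hr incubation at 37 C. Luminescent CellTiter-Glo signal, read after 10 min at room temperature, reflected viable cells.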

Experiment [2] can be described thus: Viability qHTS for spleen associated tyrosine kinase inhibitor (SYKi) drug resistant MV4-11 cells (AID 1963824). Further: nearly all actives have a fitted effect of over 35% in size. Further: potency means the concentration at half of the fitted maximal effect. To be noted: SYKi-resistant MV4-11 viability, CellTiter-Glo, 72 h; series mostly up to 45 µM. Put shortly: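 CellTiter-Glo luminescence, read 10 min after reagent addition, reports viability after a 72 hr compound exposure. Cells are an MV4-11 line made resistant to SYK inhibition, seeded at 500 per well onto compound-containing plates.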
For orientation: qHTS replaces the single test concentration by a dilution series.

Experiment [3] is described as follows: Quantitative highthroughput screen to assess conditional lethalithy of NOMO1 cells grown in RPMI1640 with untreated serum (RPMI+s) (AID 1963876). Further: nearly all actives have a fitted effect of over 35% in size. Further: potency means the concentration at half of the fitted maximal effect.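 On Viability: 100% = DMSO wells and 0% = empty wells without cells.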 To be noted: NOMO1 AML cells in RPMI+serum, CellTiter-Glo viability, 48 h; series mostly up to 45.8 µM. Put shortly: (§1)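 Each medium arm—HPLM with 10% dialyzed FBS, or RPMI1640 with 5 mM glucose and 10% untreated or dialyzed FBS—was screened against an 11-point, 3-fold compound titration for 48 h at 37 °C, with CellTiter-Glo luminescence as endpoint.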
Background: In ATP-based viability assays light output follows the ATP content of the culture.

The nature of experiment [4]: Quantitative highthroughput screen to assess conditional lethalithy of NOMO1 cells grown in Human Plasma-Like Medium with dialyzed fetal bovine serum (HPLM+ds) (AID 1963878). Further: nearly all actives have a fitted effect of over 35% in size. Further: potency means the concentration at half of the fitted maximal effect.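 On Viability: 100% = DMSO wells and 0% = empty wells on each plate.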 The following applies: NOMO1 AML cells in HPLM+ds, CellTiter-Glo viability, 48 h; series mostly up to 45.8 µM. Put shortly:
as §1

A short description of experiment [5]: Cellular viability qHTS for adrenocortical cancer (ACC) cell line SW-13 (AID 1963989). Further: nearly all actives have a fitted effect of over 65% in size. Further: potency means the concentration at half of the fitted maximal effect.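 On activity (max response): cells grown in serum-free medium with ITS supplement; on the % scale 0 is the no-effect control and ±100 the full control effect.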 To be noted: SW-13 ACC cells viability, CellTiter-Glo, 48 h; activity (max response): stronger effect = lower value. An outline of the steps: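 Viability was read as CellTiter-Glo luminescence after 48 h compound treatment (up to 46 uM final) of SW-13 cells grown serum-free; titration curves were fit with a four-parameter logistic model to give IC50 and efficacy.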

The nature of experiment [6]: Quantitative highthroughput screen to assess conditional lethalithy of P12 Ichikawa cells grown in Human Plasma-Like Medium with dialyzed fetal bovine serum (HPLM+ds) (AID 1963879). Further: nearly all actives have a fitted effect of over 35% in size. Further: potency means the concentration at half of the fitted maximal effect. The following applies: ATP luminescence, 48 h; Potency: viability; series mostly up to 45.8 µM. Put shortly: as §1
The nature of experiment [7]: Quantitative highthroughput screen to assess conditional lethalithy of P12 Ichikawa cells grown in RPMI1640 with untreated serum (RPMI+s) (AID 1963881). To be noted: ATP luminescence, 48 h; Potency: viability; series mostly up to 45.8 µM. Put shortly:
as §1

Experiment [8] can be described thus: Quantitative highthroughput screen to assess conditional lethalithy of SEM cells grown in Human Plasma-Like Medium with dialyzed fetal bovine serum (HPLM+ds) (AID 1963882). Further: nearly all actives have a fitted effect of over 35% in size. Further: potency means the concentration at half of the fitted maximal effect. To be noted: SEM B-ALL cells in HPLM+ds, CellTiter-Glo viability, 48 h; series mostly up to 45.8 µM. Put shortly:
as §1

Experiment [9] is described as follows: Quantitative highthroughput screen to assess conditional lethalithy of SEM cells grown in RPMI1640 with unreated serum (RPMI+s) (AID 1963883). Further: nearly all actives have a fitted effect of over 35% in size. Further: potency means the concentration at half of the fitted maximal effect.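 On Viability: 100% = DMSO wells and 0% = empty wells without cells.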 The following applies: SEM B-ALL cells, CellTiter-Glo viability, 48 h; series mostly up to 45.8 µM. An outline of the steps:
as §1

A short description of experiment [10]: Quantitative highthroughput screen to assess conditional lethalithy of SEM cells grown in RPMI1640 with dialyzed fetal bovine serum (RPMI+ds) (AID 1963884). Further: nearly all actives have a fitted effect of over 35% in size. Further: potency means the concentration at half of the fitted maximal effect.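 On Viability: 100% = DMSO control wells and 0% = empty wells without cells.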 To be noted: SEM B-ALL cells, RPMI+dialyzed FBS, CellTiter-Glo viability, 48 h; series mostly up to 45.8 µM. An outline of the steps: as §1
Experiment [11] can be described thus: Cellular viability qHTS for adrenocortical cancer (ACC) cell line NCI-H295R (AID 1963990). Further: nearly all actives have a fitted effect of over 60% in size. Further: potency means the concentration at half of the fitted maximal effect. To be noted: CellTiter-Glo ATP luminescence, 48 h; series mostly up to 46.1 µM. Put shortly: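 CellTiter-Glo ATP luminescence, read 48 h after compound addition, measured viability of NCI-H295R adrenocortical cells grown serum-free with ITS. Final concentrations spanned up to 46 uM. Data normalized to DMSO and doxorubicin, fitted for IC50 and maximal response.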

Experiment [12] is described as follows: Quantitative highthroughput screen to assess conditional lethalithy of P12 Ichikawa cells grown in RPMI1640 with dialyzed fetal bovine serum (RPMI+ds) (AID 1963880). To be noted: ATP luminescence, 48 h; Potency: P12-Ichikawa viability; series mostly up to 45.8 µM. An outline of the steps: as §1

Several values for one entry are separate records, joined by “and”; a condition that tells them apart may be missing. Equal entries are not always repeated. Records with an inconclusive call do not appear. More than one record can exist for a structure, and the calls need not agree. Activity calls are given as the source filed them. The call rests on the fitted dose curve; in most records, active means well fitted curve in the direction sought with a large enough effect; inconclusive means small, poorly fitted or top-dose-only effect, or another doubt; inactive means no such curve, though single readings can be large; an effect the other way counts as inactive or inconclusive.

Consider `CCC(=O)O[C@]1(C(=O)SCF)[C@H](C)C[C@H]2[C@@H]3C[C@H](F)C4=CC(=O)C=C[C@]4(C)[C@@]3(F)[C@@H](O)C[C@@]21C`, for which the Potency is 3.3 nM (active) and 8.3 nM (active) in experiment [1]; 1.18 µM (active) in experiment [2]. Besides, the Potency entry in experiment [3] and in experiment [4] was “inactive” in each case. Also, the activity (max response) in experiment [5] was 0.482% (inactive) and -2.88% (inactive).
Consider `CC(C)C[C@H](NC(=O)[C@H](CCc1ccccc1)NC(=O)CN1CCOCC1)C(=O)N[C@@H](Cc1ccccc1)C(=O)N[C@@H](CC(C)C)C(=O)[C@@]1(C)CO1`, for which the Potency in experiment [1] is 3 nM (active); in [2], 10.6 nM (active) and 4.7 nM (active); in experiment [3], 37.2 nM (active); in experiment [4], 37.2 nM (active); in [6] it was 33.2 nM (active); in experiment [7] it was 20.9 nM (active). Besides, the Potency in experiment [8] was 13.2 nM (active); in experiment [9], 8.3 nM (active); in [10] it was 13.2 nM (active); in experiment [5], 103 nM (active) and 112 nM (active); in [11] it was 65.1 nM (active) and 63.1 nM (active).
On to `CCCCCCCCCC(=O)N[C@@H](Cc1c[nH]c2ccccc12)C(=O)N[C@H](CC(N)=O)C(=O)N[C@@H](CC(=O)O)C(=O)N[C@@H]1C(=O)NCC(=O)N[C@@H](CCCN)C(=O)N[C@@H](CC(=O)O)C(=O)N[C@H](C)C(=O)N[C@@H](CC(=O)O)C(=O)NCC(=O)N[C@H](CO)C(=O)N[C@@H]([C@@H](C)CC(=O)O)C(=O)N[C@@H](CC(=O)c2ccccc2N)C(=O)O[C@@H]1C`, for which the Potency entry in [1], in experiment [3], in experiment [4], in experiment [6], in experiment [12] and in experiment [8] was “inactive” in each case. Further, the Potency entry in experiment [9], in [10] and in experiment [11] was “inactive” in each case. For the same compound, the Potency in [2] is 68.5 nM (active) and inactive. For the same compound, the activity (max response) in experiment [5] is 12.9% (inactive).

(Values after PubChem BioAssay (NCATS).)
